# The list is not random: actives were taken first. Their share in the collection is about 12%.
# PLK1 PBD block: inhibitors of human PLK1 polo-box domain binding; AID 720504; Potency, µM, inactives show max response, negative = inhibition, usual class: inhibitors; P53350; actives 2.8% (n = 360,000); Plk1 PBD binding of FITC phosphopeptide, fluorescence polarization; also: series mostly up to about 57 µM; % is scaled to controls: 0 for no effect and ±100 for the full control effect; nearly all actives have a fitted effect of over 65% in size
# Sfp PPTase inh: blocks B. subtilis Sfp PPTase activity; AID 1490; Biochemical Sfp PPTase activity, qHTS; actives 3.5% (n = 310,000); Potency, µM, for inactives: largest response in the series, negative = inhibition, hits mostly inhibitors;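 also: the enzyme is Sfp with the accession as filed and its product quenches rhodamine fluorescence; 0% = enzyme reaction without inhibitor and -100% = no enzyme wells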
#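 Compounds were incubated with enzyme (final 15 nM) for 15 min at room temperature before substrate addition started the reaction. Fluorescence at 525 nm excitation, 598 nm emission was recorded immediately and after 30 minutes.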
# G9a block: inhibitors of human histone lysine methyltransferase G9a | Q96KQ7 | G9a H3K9 monomethylation, AlphaScreen, 2 h | Potency, µM (top dose mostly 102 µM), for inactives: at the highest dose activity, negative = inhibition, usual class: inhibitors | actives 8.8% (n = 350,000); also: % is scaled to controls: 0 for no effect and ±100 for the full control effect; nearly all actives have a fitted effect of over 75% in size
#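 AlphaScreen read-out: biotin-H3K9 peptide (500 nM) methylation by 20 nM enzyme with 20 uM SAM, 2 h at room temperature after 15 min compound preincubation; anti-monomethyl H3K9 antibody plus donor/acceptor beads, 10 min dark.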
# HP1b chromo inh: inhibitors of HP1-beta chromodomain binding to methylated histone tails | P83916 | AlphaScreen HP1-beta / biotin-H3K9me3 peptide binding | Potency, µM (series often up to 114 µM), for the others: top-dose activity change, negative = inhibition, usual class: inhibitors | actives 0.56% (n = 390,000) | AID 540317; also: nearly all actives have a fitted effect of over 70% in size
#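 Compound inhibition of the preformed complex between 50 nM HP1-beta and 50 nM biotinylated H3K9me3 peptide was read by AlphaScreen. Buffer was PBS pH 7.4 with 0.01% Tween-20. Incubations ran 30 min at room temperature, with 10 ug/mL donor/acceptor beads.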
# JMJD2A Tudor: inhibitors of human JMJD2A Tudor domain. O75164. AlphaScreen JMJD2A-Tudor / H3K4me3 peptide binding. Potency, µM (doses to about 114 µM), for the others: at the top dose activity change, negative = inhibition, actives largely listed as inhibitors. actives 4.4% (n = 390,000). AID 504339; also: % is scaled to controls: 0 for no effect and ±100 for the full control effect; nearly all actives have a fitted effect of over 50% in size
# BAZ2B inh: blocks human BAZ2B; Q9UIF8; actives 4.4% (n = 360,000); AID 504333; Potency, µM (top dose mostly 114 µM), without a hit: at the highest dose activity change, negative = inhibition, usual class: inhibitors; AlphaScreen BAZ2B-H3K14Ac peptide displacement; also: % is scaled to controls: 0 for no effect and ±100 for the full control effect; nearly all actives have a fitted effect of over 60% in size
#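 Protein-peptide AlphaScreen: BAZ2B 50 nM, b-H3K14Ac 50 nM, 1x PBS pH 7.4 + 0.01% Tween-20. Preincubation 30 min RT; cpd 30 min RT (top 110 uM); beads 20 min RT, light-protected.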
# * = called active by the depositor; u = inconclusive; x = no result given; ! = a repeat was not active; [ ] = dose if it differs, or a comment. Calls follow the shape of the dose curve; as a rule, active = well fitted curve in the direction sought with a large enough effect; inconclusive = small, poorly fitted or top-dose-only effect, or another doubt; inactive = no such curve, though single readings can be large; an effect the other way counts as inactive or inconclusive. Potency is read from the fitted curve at half-maximal effect.
SMILES,PLK1 PBD block,Sfp PPTase inh,G9a block,HP1b chromo inh,JMJD2A Tudor,BAZ2B inh
CCCCn1c(O)c(C(C)=Nc2c(C)n(C)n(-c3ccccc3)c2=O)c(=O)[nH]c1=O,-2.9%,12.3%,-3.1%,23.0%,-3.0%,3.5%
Cc1ccc(C(=O)N2CC2C)cc1 (stereo not given),-8.0%,x,x,25.2%,-15.1%,x
COc1ccc(NC(=O)N2CC3(CCN(C(=O)Oc4ccccc4)CC3)C2)cc1,x,10.5%,-9.2%[12.7 µM],x,x,x
O=[N+]([O-])c1cccc(CN2CCN(Cc3ccc(Br)cc3)CC2)c1,-0.7%,u,3.55µM*,u,20µM*,20µM*
CCC(C)C1O[C@]2(C=CC1C)CC1CC(C/C=C(\C)[C@H](OC3CC(OC)C(O[C@H]4CC(OC)[C@@H](O)C(C)O4)C(C)O3)[C@@H](C)/C=C/C=C3\COC4C(O)C(C)=C[C@H](C(=O)O1)[C@@]34O)O2 (stereo not given in full),x,13.9%,-30.8%[2.33 µM],x,x,x
O=C(Cc1ccccc1)N1CCN(Cc2cccc(Cl)c2)CC1,-0.3%,-17.7%,20.8%[0.501 µM],u,3.16µM*,u
CN1C(=O)C(Cc2c[nH]c3ccccc23)C(=O)N(C)C1=O,x,39.8µM*,12.6µM*,x,x,-4.5%
CCCc1[nH]nc2c1C(c1ccc(OC)c(Cn3nnc4ccccc43)c1)C(C#N)=C(N)O2 (stereo not given),11.9µM*,-13.3%,-45.7%[59 µM],-18.7%,u,-31.3%
CCC12CN3CC(CC)(CN(C1)C3c1c(C)[nH]c(=O)[nH]c1=O)C2=O (stereo not given),x,x,u,45.5%,-7.5%,-34.4%
O=[N+]([O-])c1ccccc1CNCCc1c[nH]c2ccccc12,-13.9%,-10.4%,x,u,22.4µM*,50.1µM*
CCCCCCCCCCCCCCCC[N+](C)(C)C,-24.9%,44.7µM*!,8.91µM*!,52.3%,-0.7%,6.1%
O=C(C1CC(c2ccccc2O)=NO1)N1CCC2(CC1)OCCO2 (stereo not given),-0.3%,3.0%,50.1µM*,12.5%,14.1µM*,-7.9%
N#CC1=C(N)Oc2n[nH]c(-c3ccccc3)c2C1c1cccc(OC(=O)N2CCOCC2)c1 (stereo not given),-16.5%,2.8%,u,17.7%,-25.7%,-34.2%
CCc1ccccc1NC(=O)NNS(=O)(=O)c1cc(C)ccc1C,5.7%,5.0%,58.3%,20.9%,-14.4%,-0.4%
Cc1cc2c(cc1C)-n1c(-c3ccccc3)c3c(=O)n(C)c(=O)n(C)c3c1C(c1ccco1)N2 (stereo not given),x,x,-33.5%[59 µM],12.1%,-29.5%,u
COCCNC(=O)Cn1cc(C(=O)c2ccccc2F)c2ccccc21,29.9µM*,5.4%,u,4.4%,-11.1%[57.1 µM],-10.5%
CCCCn1c(O)c(C=Nc2c(C)n(C)n(-c3ccccc3)c2=O)c(=O)[nH]c1=O,-9.6%,6.9%,56.2µM*,26.2%,-1.9%,-1.4%
CCc1ccc(-n2c(O)c(/C=N/NC(=O)c3ccncc3)c(=O)[nH]c2=O)cc1,-3.8%,21.6%,8.3%,19.4%,u,56.2µM*
Cn1c(O)c(C(=N)COc2ccccc2)c(=O)n(C)c1=O,-4.6%,3.7%,15.0%[0.0925 µM],21.4%,-7.3%,5.7%
Fc1ccc(CN2CCN(c3ccc(Cl)cc3)CC2)cc1,-12.0%,4.0%,-32.5%,15.4%,-23.4%,-16.5%
O=C(Cn1cc(C(=O)c2ccccc2)c2ccccc21)Nc1ccc(Br)cc1,x,x,12.7%[59 µM],21.3%,4.5%,3.4%
CCOc1ccccc1N1CCN(Cc2cccc(OC)c2OC)CC1,-3.5%,-1.4%,u,u,1.78µM*,u
CC(C)(C)c1ccc(C(=O)NC(=S)Nn2cnnc2)cc1,u,u,31.6µM*,-5.4%,-17.1%,8.0%
COC(=O)NC(=S)Nc1ccccc1NC(=S)NC(=O)OC,u,31.6µM*,x,4.8%,-24.1%,x
C=CCn1c(O)c(/C(C)=N/NC(=S)Nc2ccccc2)c(=O)[nH]c1=O,-25.3%,35.5µM*,-124.3%[59 µM],6.4%,u,-2.6%
SMILES,PLK1 PBD block,Sfp PPTase inh,G9a block,HP1b chromo inh,JMJD2A Tudor,BAZ2B inh
CN1C(=O)C(Cc2cccc3ccccc23)C(=O)N(C)C1=O,21.2µM*,-45.7%,u,19.7%,-34.2%,12.3%
O=C(c1ccccc1)N1CCC2(CC1)OCCO2,-8.4%,-4.5%,x,20.8%,-5.8%,0.6%
CCOC(=O)c1ncn2c1CN(C)C(=O)c1cc(N=[N+]=[N-])ccc1-2,x,12.4%,x,x,x,x
CN(C)CCN(C)CCc1ccc(Cl)c(Cl)c1,x,16.2%,-2.0%[59 µM],x,x,x
Cn1cccc1/C=C1/C(=O)NC(=O)N(Cc2ccccc2)C1=O,u,-9.0%,u,9.6%,-33.8%,44.7µM*
O=S1(=O)CCN(CCc2c[nH]c3ccccc23)CC1,0.5%,23.9%,0.2%,37.2%,-12.8%,-7.7%
C[N+]1([O-])[C@H]2CC[C@H]1CC(OC(=O)[C@@H](CO)c1ccccc1)C2 (stereo not given in full),x,-6.5%,10.2%[59 µM],x,x,x
CS(=O)(=O)NNP(=O)(NNS(C)(=O)=O)NC(=O)c1ccccc1,3.9%,2.3%,56.2µM*,31.4%,6.1%,-9.9%
N[C@]1(C(=O)O)CC[C@@H](C(=O)O)C1 (racemic),x,56.2µM*!,u,x,x,x
O=C1NC(=O)N(Cc2ccc(F)cc2)C(=O)/C1=C\C=C\c1ccco1,u,u,39.8µM*,9.3%,-19.9%[11.4 µM],56.2µM*
CN1C[C@H](C(=O)N[C@]2(C)O[C@@]3(O)C4CCCN4C(=O)[C@H](Cc4ccccc4)N3C2=O)C[C@@H]2c3cccc4[nH]cc(c34)C[C@H]21 (stereo not given in full),x,-25.4%,17.1%[12.7 µM],x,x,x
CCCC(C)C1(CC)C(=O)N=C(S)NC1=O (stereo not given),x,19.0%,x,x,x,x
CCN1C(=O)NC(=O)/C(=C\c2cn(CC(=O)N3CCCCC3)c3ccccc23)C1=O,u,26.2%,-11.3%,30.5%,1.1%,3.8%
CCc1ccc(CN2CCN(Cc3ccc(SC)cc3)CC2)cc1,-0.6%,u,3.55µM*,u,u,39.8µM*
CCN(CC)S(=O)(=O)c1cccc(N=Nc2c(O)n(CC)c(=S)n(CC)c2=O)c1,u,11.7%,u,u,20µM*,u
CCN1C[C@]2(C)CC[C@H](OC)[C@@]34[C@H]1C1(OCO[C@@]15C[C@H](OC)C1C[C@]3(O)C5[C@H]1OC)[C@@H](O)[C@H]24,x,8.3%,x,x,x,x
COc1ccccc1N1CCN(Cc2ccc(Cl)cc2Cl)CC1,-3.1%,u,22.4µM*,u,22.4µM*,u
CCCCC/C=C\C/C=C\CCCCCCCCCC(=O)NCCc1ccc(O)c(O)c1,x,13.6%,x,x,x,x
C/C(CC(c1ccccc1)c1c(O)c2ccccc2oc1=O)=N\NC(N)=S (stereo not given),-13.6%,u,u,-19.5%,1.26µM*,1.8%

# Source: PubChem BioAssay (National Center for Advancing Translational Sciences (NCATS))
